Inconclusive results are not listed. Activity calls are given as the source filed them. Unless noted, the call rests on the fitted dose curve; in most records, active means well fitted curve in the direction sought with a large enough effect; inconclusive means small, poorly fitted or top-dose-only effect, or another doubt; inactive means no such curve, though single readings can be large; an effect the other way counts as inactive or inconclusive.
Columns and labels:
[1] = biological target: Lysosomal acid glucosylceramidase (Homo sapiens) (UniProt P04062); assay: Glucocerebrosidase-p2 (AID 348; in the data active means potency below about 10 µM; further: potency means the concentration at half of the fitted maximal effect); settings: purified GBA, blue fluorogenic substrate, 40 min
Sequence of Lysosomal acid glucosylceramidase (Homo sapiens) (P04062 whole entry, looked up): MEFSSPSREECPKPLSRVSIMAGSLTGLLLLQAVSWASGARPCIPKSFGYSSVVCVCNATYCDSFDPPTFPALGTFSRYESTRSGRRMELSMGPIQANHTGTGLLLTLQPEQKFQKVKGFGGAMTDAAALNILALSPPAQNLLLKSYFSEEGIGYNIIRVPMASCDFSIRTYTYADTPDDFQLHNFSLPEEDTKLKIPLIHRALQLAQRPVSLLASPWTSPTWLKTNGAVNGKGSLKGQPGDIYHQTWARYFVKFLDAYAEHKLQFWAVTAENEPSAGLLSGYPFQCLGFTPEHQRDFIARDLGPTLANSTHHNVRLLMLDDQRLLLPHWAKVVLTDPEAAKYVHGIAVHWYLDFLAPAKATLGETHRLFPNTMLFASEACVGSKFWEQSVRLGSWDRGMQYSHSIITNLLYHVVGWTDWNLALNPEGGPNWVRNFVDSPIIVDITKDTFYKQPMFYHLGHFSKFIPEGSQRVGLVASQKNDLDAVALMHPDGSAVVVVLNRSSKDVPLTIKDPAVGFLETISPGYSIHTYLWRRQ
Procedure, shortened: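 Compounds titrated from 0.6 nM upwards against 0.2 nM enzyme in pH 5.9 citric acid/KH2PO4, taurocholate, tween-20; blue fluorogenic substrate 80 uM, 40 min room temperature, stopped and read Ex 365/Em 440 for AC50.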

[2] = AP1 Signaling Pathway (AID 357; active means well fitted curve in either direction with a large enough effect, not every such curve was filed as active;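 further: ME-180 reporter cells stimulated with EGF at its EC50 level; on the % scale 0 is the no-effect control and ±100 the full control effect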); settings: ME-180 AP-1-bla reporter, EGF-induced, beta-lactamase ratio, 5 h; at 7.69 µM (top of the series) unless noted
Procedure, shortened: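 Cells are seeded overnight, exposed to compound titrations and an EC50 level of EGF for 5 hours at 37 °C, then loaded with CCF4 dye for 2.5 hours. Beta-lactamase activity under the AP-1 element is read as a blue/green ratio.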

[3] = biological target: Cytochrome P450 1A2 (Homo sapiens) (UniProt P05177); assay: p450-cyp1a2 (AID 410; calls by dose curve; further: potency means the concentration at half of the fitted maximal effect); settings: recombinant CYP1A2, luciferin-ME demethylation, luminescence; series mostly up to 57 µM
Sequence of Cytochrome P450 1A2 (Homo sapiens) (P05177 whole entry, looked up): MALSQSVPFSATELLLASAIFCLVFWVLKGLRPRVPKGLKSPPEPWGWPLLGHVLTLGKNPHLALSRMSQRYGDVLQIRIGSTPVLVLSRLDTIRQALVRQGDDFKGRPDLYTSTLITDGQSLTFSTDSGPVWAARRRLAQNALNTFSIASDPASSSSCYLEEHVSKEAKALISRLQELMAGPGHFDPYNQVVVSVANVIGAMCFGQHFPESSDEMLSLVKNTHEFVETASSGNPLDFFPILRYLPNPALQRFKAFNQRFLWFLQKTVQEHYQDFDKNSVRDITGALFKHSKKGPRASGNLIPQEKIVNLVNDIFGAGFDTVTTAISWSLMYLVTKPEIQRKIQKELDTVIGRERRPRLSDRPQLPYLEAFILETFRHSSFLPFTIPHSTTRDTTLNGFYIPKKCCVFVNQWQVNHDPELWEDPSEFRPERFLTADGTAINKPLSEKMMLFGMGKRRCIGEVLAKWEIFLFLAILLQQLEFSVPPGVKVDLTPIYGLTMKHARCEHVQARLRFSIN
Procedure, shortened: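 20nM CYP1A2 with 100uM Luciferin-ME (at Km) in 100mM KPO4; compound preincubated 10 min, NADPH regeneration added, 60 min at room temperature. Luciferin quantified by luminescence after detection reagent; normalized to 57 uM furafylline.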

[4] = NFAT Signaling Pathway (AID 444; active means well fitted curve in either direction with a large enough effect, not every such curve was filed as active;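 further: carbachol stimulus at about its EC50 of 1 µM final; on the % scale 0 is the no-effect control and ±100 the full control effect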); settings: Jurkat NFAT-bla M1, carbachol, beta-lactamase ratio, 5 h; at 7.69 µM (top of the series) unless noted
Procedure, shortened: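 Jurkat cells carrying an NFAT-driven β-lactamase reporter and co-transfected muscarinic M1 receptor were treated with compound plus carbachol (1 uM final, an EC50 level) for 5 h at 37 °C. CCF4 loading followed for 1 h at RT; 460/530 nm ratio gave %activity.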

[5] = Stat Signaling Pathway (AID 446; active means well fitted curve in either direction with a large enough effect, not every such curve was filed as active;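 further: ME-180 cervical cancer cells given 40 pM IL-6 alongside compound; SIE-controlled beta-lactamase reporter measured as 460/530 nm FRET emission ratio; on the % scale 0 is the no-effect control and ±100 the full control effect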); settings: ME-180 SIE beta-lactamase reporter, IL-6 stimulated, 5 h; at 7.69 µM (top of the series) unless noted
Procedure, shortened: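 ME-180 cells carrying a SIE-driven beta-lactamase reporter are stimulated with 40 pM IL-6 for 5 h at 37C in the presence of compound. The 460/530 nm FRET substrate ratio is read after 2.5 h at RT. Data are normalised to 300 pM IL-6 and to 125 nM JAK inhibitor controls.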

[6] = biological target: Glucocorticoid receptor (Homo sapiens) (UniProt P04150); assay: GR-GFP Redistribution (AID 450;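 active means compounds whose dose series gives a full or clear partial fitted curve of increased nuclear translocation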; further: potency means the concentration at half of the fitted maximal effect); settings: U2OS GR-GFP nuclear translocation, laser cytometry, 2 h
Sequence of Glucocorticoid receptor (Homo sapiens) (P04150 whole entry, looked up, the tested form may be a part): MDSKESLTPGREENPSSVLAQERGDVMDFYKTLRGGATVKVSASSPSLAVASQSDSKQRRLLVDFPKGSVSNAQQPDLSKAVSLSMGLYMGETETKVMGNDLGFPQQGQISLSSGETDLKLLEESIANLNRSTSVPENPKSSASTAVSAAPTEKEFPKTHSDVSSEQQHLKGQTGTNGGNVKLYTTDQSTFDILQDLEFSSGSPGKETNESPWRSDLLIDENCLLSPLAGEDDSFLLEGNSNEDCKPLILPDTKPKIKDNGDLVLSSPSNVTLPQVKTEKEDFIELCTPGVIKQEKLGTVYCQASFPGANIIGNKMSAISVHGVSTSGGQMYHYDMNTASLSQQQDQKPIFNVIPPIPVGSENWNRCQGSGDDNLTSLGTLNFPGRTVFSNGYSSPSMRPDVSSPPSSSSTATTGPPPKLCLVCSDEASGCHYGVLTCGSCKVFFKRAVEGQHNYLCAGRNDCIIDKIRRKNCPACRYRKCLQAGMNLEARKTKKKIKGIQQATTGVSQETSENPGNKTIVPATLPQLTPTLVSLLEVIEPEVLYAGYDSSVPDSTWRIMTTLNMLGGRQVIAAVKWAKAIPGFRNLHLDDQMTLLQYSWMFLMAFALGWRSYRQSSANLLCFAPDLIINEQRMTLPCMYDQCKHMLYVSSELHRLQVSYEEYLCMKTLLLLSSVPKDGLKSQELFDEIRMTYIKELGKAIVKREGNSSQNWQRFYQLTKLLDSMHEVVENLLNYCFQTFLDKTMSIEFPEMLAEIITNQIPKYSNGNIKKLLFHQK

[7] = biological target: Glucocorticoid receptor (Homo sapiens) (UniProt P04150); assay: GR-EFC Redistribution (AID 451; calls by dose curve; further: potency means the concentration at half of the fitted maximal effect); settings: CHO-K1 GR-EFC translocation, beta-gal luminescence, 2 h
Procedure, shortened: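 CHO-K1 cells stably expressing nuclear-localized β-gal enzyme acceptor and GR fused C-terminally to the enzyme donor fragment; ligand-driven nuclear translocation restores β-gal by complementation. Compounds titrated up to 46 uM final, 2 h at 37 °C; luminescence read.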

[8] = biological target: Mitogen-activated protein kinase 10 (Mus musculus) (UniProt Q61831); assay: JNK3 AlphaScreen Assay (AID 530; active means well fitted curve in either direction with a large enough effect, not every such curve was filed as active;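 further: kinase came from lysate of stimulated human HepG2 cells; signal reports phosphorylation of biotinylated GST-cJun 1-79 at Ser73 with 10 µM ATP; on the % scale 0 is the no-effect control and ±100 the full control effect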); settings: JNK3 lysate, c-Jun phosphorylation; series mostly up to 57.1 µM
Procedure, shortened: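 Inhibitors reduce antibody binding to phosphorylated biotin-cJun, lowering AlphaScreen luminescence. Lysates from HepG2 cells pre-activated by IL-1beta plus TNF-alpha supplied JNK3; compounds were titrated.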

[9] = biological target: 3',5'-cyclic-AMP phosphodiesterase 4B (Homo sapiens) (UniProt Q07343); assay: qHTS Assay for Inhibitors of PDE-IV (AID 607; active means well fitted activation curve with a large enough effect in the main read-out, with a control signal flat, not every such curve was filed as active; further: % of control where 0% means no effect); settings: HEK293 ACTOne CNG channel cells, membrane potential fluorescence; series mostly up to 22.9 µM
Sequence of 3',5'-cyclic-AMP phosphodiesterase 4B (Homo sapiens) (Q07343 whole entry, looked up): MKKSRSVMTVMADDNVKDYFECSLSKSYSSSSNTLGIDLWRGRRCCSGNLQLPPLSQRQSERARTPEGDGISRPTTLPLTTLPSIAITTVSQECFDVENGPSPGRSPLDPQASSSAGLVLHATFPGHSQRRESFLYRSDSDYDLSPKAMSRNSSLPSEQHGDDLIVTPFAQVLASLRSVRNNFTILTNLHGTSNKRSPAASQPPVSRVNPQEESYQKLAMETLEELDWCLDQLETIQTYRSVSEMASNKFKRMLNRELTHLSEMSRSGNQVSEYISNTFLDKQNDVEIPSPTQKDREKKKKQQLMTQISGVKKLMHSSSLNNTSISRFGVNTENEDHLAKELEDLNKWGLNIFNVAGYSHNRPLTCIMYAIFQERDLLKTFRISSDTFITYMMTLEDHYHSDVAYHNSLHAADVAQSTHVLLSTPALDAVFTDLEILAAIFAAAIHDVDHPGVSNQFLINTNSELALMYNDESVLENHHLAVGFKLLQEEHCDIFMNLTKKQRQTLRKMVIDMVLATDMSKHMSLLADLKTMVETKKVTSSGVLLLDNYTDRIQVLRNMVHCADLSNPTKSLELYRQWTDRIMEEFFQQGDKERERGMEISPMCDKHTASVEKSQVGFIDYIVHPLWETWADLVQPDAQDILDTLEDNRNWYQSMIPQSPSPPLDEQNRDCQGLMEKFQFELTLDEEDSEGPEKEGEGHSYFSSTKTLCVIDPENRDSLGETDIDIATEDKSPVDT
Procedure, shortened: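 HEK293 ACTOne cells with CNG channel (1000/well), endogenous PDE4; membrane potential dye, compounds up to 22.9 uM final. Fluorescence Ex 535/Em 590; RO 20-1724 (100 uM final) as reference.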

[10] = biological target: Cytochrome P450 3A4 (Homo sapiens) (UniProt P08684); assay: qHTS Assay for Activators of Cytochrome P450 3A4 (AID 885); settings: recombinant CYP3A4, Luciferin-PPXE luminescence, 60 min; series mostly up to 57.1 µM; further: nearly all actives have a fitted effect of over 65% in size
Sequence of Cytochrome P450 3A4 (Homo sapiens) (P08684 whole entry, looked up): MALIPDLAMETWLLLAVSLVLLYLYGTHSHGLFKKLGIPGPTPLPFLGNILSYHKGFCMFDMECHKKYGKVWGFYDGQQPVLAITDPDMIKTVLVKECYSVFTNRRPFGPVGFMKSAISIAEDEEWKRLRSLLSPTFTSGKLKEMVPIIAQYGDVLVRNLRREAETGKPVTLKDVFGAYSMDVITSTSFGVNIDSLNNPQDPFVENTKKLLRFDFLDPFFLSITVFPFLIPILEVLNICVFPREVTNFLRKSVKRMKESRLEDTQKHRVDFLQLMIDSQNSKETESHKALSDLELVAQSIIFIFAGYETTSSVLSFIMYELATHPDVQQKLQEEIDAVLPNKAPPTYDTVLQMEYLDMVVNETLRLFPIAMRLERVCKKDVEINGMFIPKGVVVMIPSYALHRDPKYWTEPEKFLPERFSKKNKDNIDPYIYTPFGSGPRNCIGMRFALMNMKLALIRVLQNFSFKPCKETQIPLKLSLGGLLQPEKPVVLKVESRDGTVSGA
Procedure, shortened: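 Human CYP3A4 (20 nM) with Luciferin-PPXE at 25 uM (its KM) in 200 mM KPO4; 10 min compound preincubation, then NADPH regeneration and 60 min reaction at RT. Luciferin read by luminescence; normalized to 57 uM ketoconazole full inhibition.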

[11] = qHTS Assay for Lipid Storage Modulators (AID 1519; calls by dose curve); settings: Drosophila S3 cells, BODIPY lipid droplet/cell ratio, laser cytometry, cells loaded with oleic acid; for activity change, negative = inhibition: at 57.5 µM (top of the series)
Procedure, shortened: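 Cells seeded at 5,000 per well were treated with compounds over a concentration series and loaded with oleic acid (400 uM, as added). Lipid droplet fluorescence (488 nm excitation, 500-530 nm channel) was read by laser-scanning cytometry and normalized to 20 uM Triacsin C.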

[12] = biological target: Dual specificity protein kinase CLK4 (Homo sapiens) (UniProt Q9HAZ1); assay: qHTS Assay for Inhibitors of CDC-like Kinase 4 (Kinase-Glo Assay) (AID 1770); settings: recombinant Clk4, Kinase-Glo ATP depletion luminescence; series mostly up to 66.7 µM; further: nearly all actives have a fitted effect of over 65% in size; further: potency means the concentration at half of the fitted maximal effect
Sequence of Dual specificity protein kinase CLK4 (Homo sapiens) (Q9HAZ1 whole entry, looked up): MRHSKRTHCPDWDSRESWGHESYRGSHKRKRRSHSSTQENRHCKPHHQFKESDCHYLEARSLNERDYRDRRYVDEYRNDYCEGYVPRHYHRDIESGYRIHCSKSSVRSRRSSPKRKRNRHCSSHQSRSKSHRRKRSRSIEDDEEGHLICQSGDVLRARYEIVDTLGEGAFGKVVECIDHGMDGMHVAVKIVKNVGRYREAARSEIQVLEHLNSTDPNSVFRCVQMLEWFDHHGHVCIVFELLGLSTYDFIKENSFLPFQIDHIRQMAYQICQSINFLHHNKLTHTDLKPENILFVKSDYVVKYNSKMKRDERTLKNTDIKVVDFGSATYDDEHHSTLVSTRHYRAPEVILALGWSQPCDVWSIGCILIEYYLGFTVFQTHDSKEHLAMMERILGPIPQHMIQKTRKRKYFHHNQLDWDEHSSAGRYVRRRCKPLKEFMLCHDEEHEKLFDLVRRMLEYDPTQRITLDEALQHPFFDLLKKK
Procedure, shortened: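 Inhibition was judged from remaining ATP, measured by Ultra-Glo luciferase bioluminescence after Clk4 (25 nM) had acted on RS peptide at 1 uM ATP for 4.5 hours, room temperature.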

[13] = biological target: Dual specificity protein kinase CLK4 (Homo sapiens) (UniProt Q9HAZ1); assay: qHTS Assay for Inhibitors of CDC-like Kinase 4 (ADP-FP Assay) (AID 1795); settings: Transcreener ADP fluorescence polarization; series mostly up to 50 µM; further: nearly all actives have a fitted effect of over 60% in size; further: potency means the concentration at half of the fitted maximal effect
Procedure, shortened: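 Inhibition of ADP formation by 6.25 nM Clk4 is measured using 1 uM ATP and 100 uM RS repeat peptide over one hour. Produced ADP displaces a fluorescent tracer from antibody, lowering polarization.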

[14] = biological target: Ubiquitin carboxyl-terminal hydrolase 1 (Homo sapiens) (UniProt O94782); assay: Inhibitors of USP1/UAF1: Pilot qHTS (AID 504865); settings: purified USP1/UAF1, Ub-rhodamine cleavage fluorescence; series mostly up to 54.9 µM;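 further: rhodamine fluorescence freed from ubiquitin-rhodamine substrate followed over time; top concentration of the series differs between compounds; on the % scale 0 is the no-effect control and ±100 the full control effect; nearly all actives have a fitted effect of over 35% in size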
Sequence of Ubiquitin carboxyl-terminal hydrolase 1 (Homo sapiens) (O94782 whole entry, looked up): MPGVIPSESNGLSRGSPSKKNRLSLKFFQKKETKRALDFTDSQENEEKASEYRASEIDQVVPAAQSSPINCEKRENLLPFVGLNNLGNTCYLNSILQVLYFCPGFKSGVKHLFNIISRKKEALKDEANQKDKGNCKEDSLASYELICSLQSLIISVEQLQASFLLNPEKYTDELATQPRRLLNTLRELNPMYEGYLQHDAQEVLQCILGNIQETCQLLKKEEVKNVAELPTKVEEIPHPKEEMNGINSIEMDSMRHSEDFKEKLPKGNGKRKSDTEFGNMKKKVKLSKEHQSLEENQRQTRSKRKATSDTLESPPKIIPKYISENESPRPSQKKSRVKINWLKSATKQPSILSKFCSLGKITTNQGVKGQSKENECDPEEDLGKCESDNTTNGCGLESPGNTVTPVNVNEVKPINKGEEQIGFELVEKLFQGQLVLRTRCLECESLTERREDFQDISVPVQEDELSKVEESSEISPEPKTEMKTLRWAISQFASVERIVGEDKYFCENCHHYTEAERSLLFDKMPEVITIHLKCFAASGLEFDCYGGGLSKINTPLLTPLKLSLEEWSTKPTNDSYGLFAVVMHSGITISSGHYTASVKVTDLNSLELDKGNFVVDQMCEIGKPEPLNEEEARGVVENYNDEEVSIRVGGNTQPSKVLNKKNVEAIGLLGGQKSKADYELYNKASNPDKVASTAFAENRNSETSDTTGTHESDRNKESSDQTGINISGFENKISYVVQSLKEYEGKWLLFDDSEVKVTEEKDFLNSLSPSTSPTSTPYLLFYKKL
Procedure, shortened: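 Kinetic fluorescence assay: 1nM USP1/UAF1, 15 min compound preincubation, then 150nM Ub-Rho; 480/540 nm.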

[15] = biological target: Cytochrome P450 3A4 (Homo sapiens) (UniProt P08684); assay: qHTS Assay for Inhibitors and Substrates of Cytochrome P450 3A4 (AID 884); settings: recombinant CYP3A4, Luciferin-PPXE luminescence; series mostly up to 57.1 µM; further: potency means the concentration at half of the fitted maximal effect; nearly all actives have a fitted effect of over 50% in size
Procedure, shortened: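 20 nM human CYP3A4 with 25 uM Luciferin-PPXE (at KM) in 200 mM KPO4, preincubated 10 min with compound; NADPH regeneration started a 60 min RT reaction. Luciferin detected by luminescence, normalized to 57 uM ketoconazole as full inhibition.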

[16] = biological target: Cytochrome P450 2C19 (Homo sapiens) (UniProt P33261); assay: qHTS Assay for Inhibitors and Substrates of Cytochrome P450 2C19 (AID 899); settings: recombinant CYP2C19, luciferin-H EGE luminescence; series mostly up to 57.1 µM; further: potency means the concentration at half of the fitted maximal effect; nearly all actives have a fitted effect of over 60% in size
Sequence of Cytochrome P450 2C19 (Homo sapiens) (P33261 whole entry, looked up): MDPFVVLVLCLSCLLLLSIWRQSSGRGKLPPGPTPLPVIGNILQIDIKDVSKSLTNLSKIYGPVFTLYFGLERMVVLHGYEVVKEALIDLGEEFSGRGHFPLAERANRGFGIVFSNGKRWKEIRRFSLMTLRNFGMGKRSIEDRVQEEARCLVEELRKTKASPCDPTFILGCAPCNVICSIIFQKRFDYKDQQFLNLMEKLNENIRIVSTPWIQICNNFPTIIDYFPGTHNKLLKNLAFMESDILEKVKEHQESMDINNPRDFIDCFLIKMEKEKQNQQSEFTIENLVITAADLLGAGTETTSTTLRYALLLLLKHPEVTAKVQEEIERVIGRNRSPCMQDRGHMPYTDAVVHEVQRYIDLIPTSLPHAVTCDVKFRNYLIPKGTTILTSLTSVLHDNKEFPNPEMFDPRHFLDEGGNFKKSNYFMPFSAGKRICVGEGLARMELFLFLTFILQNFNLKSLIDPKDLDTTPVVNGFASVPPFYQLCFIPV
Procedure, shortened: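 NADPH-dependent conversion of Luciferin-H EGE (10uM, at KM) by 5nM enzyme in 50mM KPO4, 60 min at 37C following 10 min compound preincubation. Stopped with luciferin detection buffer; luminescence read after 20 min.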

[17] = biological target: Dual specificity protein kinase CLK4 (Homo sapiens) (UniProt Q9HAZ1); assay: qHTS Assay for Inhibitors of CDC-like Kinase 4 (ADP-Glo Assay) (AID 1771); settings: recombinant CLK4, ADP-Glo luminescence; series mostly up to 80 µM; further: potency means the concentration at half of the fitted maximal effect; nearly all actives have a fitted effect of over 70% in size
Procedure, shortened: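 25 nM Clk4 with 100 uM RS repeat peptide and 1 uM ATP (final) in buffer with 2 mM MgCl2, 0.5 mM EGTA, 2.5 mM DTT, 0.01% Triton X-100; 1 h at room temperature; ADP-Glo luminescence for ADP formed.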

[18] = measured here: cell count channel max response
[19] = measured here: lipid channel max response

Row | Structure (SMILES) | Potency [1] | activity change, negative = inhibition [2] | Potency [3] | activity change, negative = inhibition [4] | activity, negative = inhibition [5] | Potency [6] | Potency [7] | Potency [8] | Potency [9] | Potency [10] | activity change, negative = inhibition [11] | max response [11, 18] [%] | max response [11, 19] [%] | Potency [12] | Potency [13] | Potency [14] | Potency [15] | Potency [16] | Potency [17]
1 | CN1CCN(c2ncncc2-c2ccc(N(C)C)cc2)CC1 | > 11.4 µM (inactive) | -1.37% (inactive) | 12.6 µM (active) | 6.42% (inactive) | 3.73% (inactive) | > 46 µM (inactive) | > 46 µM (inactive) | inactive | inactive | inactive | 2.46% (inactive) | 19.8 | 21.2 | inactive | inactive | inactive | – | – | –
2 | Cn1c(=O)c(-c2ccc(F)cc2)nc2cnc(OCc3ccccc3)nc21 | > 11.4 µM (inactive) | 14.6% (inactive) | – | 19.9% (inactive) | -11.9% (inactive) | > 9.22 µM (inactive) | > 46 µM (inactive) | inactive | inactive | – | 5.66% (inactive) | 7.28 | 10.2 | inactive | inactive | inactive | – | – | –
3 | COCCn1c(=O)c(-c2ccccc2)nc2cnc(N(C)C)nc21 | > 11.4 µM (inactive) | -2% (inactive) | 3.16 µM (active) | 10.9% (inactive) | – | > 9.22 µM (inactive) | > 46 µM (inactive) | – | – | inactive | 6.53% (inactive) | 12.4 | 13.8 | inactive | inactive | inactive | – | – | –
4 | CN1CCN(c2ncc3nc(-c4cccc(C#N)c4)c(=O)n(C)c3n2)CC1 | > 11.4 µM (inactive) | 0.861% (inactive) | 12.6 µM (active) | 13.1% (inactive) | -0.0628% (inactive) | > 9.22 µM (inactive) | > 46 µM (inactive) | inactive | inactive | – | 1.68% (inactive) | 0.187 | 0.284 | inactive | – | inactive | – | – | –
5 | COc1ccccc1CNc1ncnc2ccc(-c3ccccc3OC)cc12 | > 11.4 µM (inactive) | -19.9% (inactive) | 1 µM (active) | – | – | > 46 µM (inactive) | > 46 µM (inactive) | inactive | – | inactive | -20% (inactive) | -10.4 | -24.8 | 4.47 µM (active) | – | inactive | 6.31 µM (active) | 3.16 µM (active) | 4.47 µM (active)
6 | Cc1noc(C)c1-c1nc(NC2CCNCC2)c2ccccc2n1 | – | 34.4% (inactive) | 5.01 µM (active) | 26.2% (inactive) | 6.06% (inactive) | > 46 µM (inactive) | > 46 µM (inactive) | inactive | inactive | – | 4.9% (inactive) | 11.4 | 12.7 | 25.1 µM (active) | – | inactive | – | – | 28.2 µM (active)
7 | Cc1nc2cnc(N3CCN(C)CC3)nc2n(C2CC2)c1=O | > 11.4 µM (inactive) | -13.1% (inactive) | – | -3.47% (inactive) | -9.11% (inactive) | > 9.22 µM (inactive) | > 46 µM (inactive) | inactive | – | – | 3.22% (inactive) | 14.4 | 16.3 | inactive | inactive | inactive | – | – | –
8 | COc1ccccc1-c1nc(N(C)C)c2ccccc2n1 | > 11.4 µM (inactive) | 19.2% (inactive) | 0.398 µM (active) | -18.6% (inactive) | 31.2% (inactive) | > 46 µM (inactive) | > 46 µM (inactive) | inactive | inactive | inactive | -1.18% (inactive) | 4.21 | -1.67 | inactive | inactive | inactive | – | – | –
9 | O=c1c(-c2ccccc2)nc2cnc(Oc3cccc(Cl)c3)nc2n1C[C@H]1CCCO1 | > 11.4 µM (inactive) | – | – | -8.22% (inactive) | -8.43% (inactive) | > 9.22 µM (inactive) | > 46 µM (inactive) | inactive | – | – | -16.5% (inactive) | 18.2 | -2.39 | inactive | inactive | inactive | – | – | –
10 | COc1ccccc1CNc1ncnc2ccc(-c3ccoc3)cc12 | – | – | – | -7.72% (inactive) | -21.5% (inactive) | > 46 µM (inactive) | > 46 µM (inactive) | inactive | – | inactive | -10.7% (inactive) | 20 | 4.99 | 0.251 µM (active) | 0.141 µM (active) | inactive | – | – | 0.316 µM (active)
11 | COc1ccccc1-c1ccc2ncnc(NCc3cnc(C)cn3)c2c1 | > 11.4 µM (inactive) | -23.9% (inactive) | 6.31 µM (active) | 3.25% (inactive) | -25.2% (inactive) | > 46 µM (inactive) | > 46 µM (inactive) | inactive | inactive | inactive | 2.78% (inactive) | 13.2 | 14 | 15.8 µM (active) | – | inactive | – | – | 17.8 µM (active)
12 | COc1ccccc1-c1ccc2ncnc(NCCNC(C)=O)c2c1 | > 11.4 µM (inactive) | 11.9% (inactive) | 5.01 µM (active) | 3.1% (inactive) | -8.48% (inactive) | > 46 µM (inactive) | > 46 µM (inactive) | inactive | inactive | inactive | 1.76% (inactive) | -6.93 | -7.23 | 11.2 µM (active) | – | inactive | – | – | 15.8 µM (active)
